# Test results taken from PubChem BioAssay AID1159580 (chemical genetic matrix, 2015).
# Among all 5,500 compounds or so, about 2,000 (36%) were called active. About 18% were inconclusive and are not listed. Some of the results follow. A number with no mark means an inactive call. Rule as the data show it: active = normalized growth mostly below about 0.91 (no sharp cut-off); inconclusive = no clear call, values can overlap the other calls; inactive = mostly above about 0.92.
# Assay: chemical genetic growth profiling, strain panel (AID 1159580);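 also: tested at 20 µM; growth read once vehicle control cultures reached saturation at 30 °C; 1 = growth at the plate median or of vehicle wells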
# Details: S. cerevisiae deletion strains, growth OD
compound,measurement,setting,value
COc1ccc(C(c2ccc(OC)cc2)C(Cl)(Cl)Cl)cc1,normalized growth,"locus YAL013W, strain DEP1, stronger effect = lower value",1
same,normalized growth,"locus YAL021C, strain ccr4, stronger effect = lower value",0.989
same,normalized growth,"locus YAL026C, strain drs2, stronger effect = lower value",1.01
same,normalized growth,"locus YAL030W, strain snc1, stronger effect = lower value",1.02
same,normalized growth,"locus YBL061C, strain skt5, stronger effect = lower value",1.01
same,normalized growth,"locus YBR009C, strain hhf1, stronger effect = lower value",1.01
same,normalized growth,"locus YBR021W, strain FUR4, stronger effect = lower value",0.974
same,normalized growth,"locus YBR023C, strain chs3, stronger effect = lower value",0.998
same,normalized growth,"locus YBR171W, strain sec66, stronger effect = lower value",1
same,normalized growth,"locus YBR229C, strain ROT2, stronger effect = lower value",0.997
same,normalized growth,"locus YBR231C, strain swc5, stronger effect = lower value",1.01
same,normalized growth,"locus YBR279W, strain paf1, stronger effect = lower value",1.02
same,normalized growth,"locus YCL011C, strain gbp2, stronger effect = lower value",1.02
same,normalized growth,"locus YCL016C, strain dcc1, stronger effect = lower value",1.01
same,normalized growth,"locus YCL029C, strain bik1, stronger effect = lower value",0.981
same,normalized growth,"locus YCL061C, strain MRC1, stronger effect = lower value",1.01
same,normalized growth,"locus YCL069W, strain vba3, stronger effect = lower value",1.02
same,normalized growth,"locus YCR088W, strain abp1, stronger effect = lower value",1.01
same,normalized growth,"locus YDL005C, strain med2, stronger effect = lower value",1.01
same,normalized growth,"locus YDL035C, strain GPR1, stronger effect = lower value",0.999
same,normalized growth,"locus YDL040C, strain nat1, stronger effect = lower value",1.02
same,normalized growth,"locus YDL074C, strain BRE1, stronger effect = lower value",0.986
same,normalized growth,"locus YDL101C, strain DUN1, stronger effect = lower value",0.996
same,normalized growth,"locus YDL134C, strain PPH21, stronger effect = lower value",1
same,normalized growth,"locus YDL185W, strain tfp1, stronger effect = lower value",0.981
same,normalized growth,"locus YDL192W, strain arf1, stronger effect = lower value",0.992
same,normalized growth,"locus YDR001C, strain nth1, stronger effect = lower value",1.01
same,normalized growth,"locus YDR069C, strain doa4, stronger effect = lower value",0.992
same,normalized growth,"locus YDR101C, strain arx1, stronger effect = lower value",0.995
same,normalized growth,"locus YDR137W, strain rgp1, stronger effect = lower value",0.959
same,normalized growth,"locus YDR150W, strain NUM1, stronger effect = lower value",1
same,normalized growth,"locus YDR159W, strain sac3, stronger effect = lower value",0.972
same,normalized growth,"locus YDR162C, strain NBP2, stronger effect = lower value",1.01
same,normalized growth,"locus YDR195W, strain ref2",1.07
same,normalized growth,"locus YDR297W, strain sur2, stronger effect = lower value",1
same,normalized growth,"locus YDR318W, strain mcm21, stronger effect = lower value",0.996
same,normalized growth,"locus YDR334W, strain swr1, stronger effect = lower value",1.03
same,normalized growth,"locus YDR335W, strain msn5, stronger effect = lower value",1.01
same,normalized growth,"locus YDR388W, stronger effect = lower value",0.988
same,normalized growth,"locus YDR392W, strain spt3, stronger effect = lower value",0.957
same,normalized growth,"locus YDR502C, strain sam2, stronger effect = lower value",0.989
same,normalized growth,"locus YEL003W, strain gim4, stronger effect = lower value",0.994
same,normalized growth,"locus YEL037C, strain rad23, stronger effect = lower value",1.01
same,normalized growth,"locus YEL061C, strain CIN8 (second series), stronger effect = lower value",1.01
same,normalized growth,"locus YEL061C, strain CIN8, stronger effect = lower value",0.995
same,normalized growth,"locus YER015W, strain faa2, stronger effect = lower value",0.984
same,normalized growth,"locus YER016W, strain bim1, stronger effect = lower value",1.02
same,normalized growth,"locus YER110C, stronger effect = lower value",0.984
same,normalized growth,"locus YER111C, strain swi4, stronger effect = lower value",1.01
same,normalized growth,"locus YER155C, strain BEM2 (second series), stronger effect = lower value",1
same,normalized growth,"locus YER155C, strain BEM2, stronger effect = lower value",0.989
same,normalized growth,"locus YER167W, strain BCK2, stronger effect = lower value",0.996
same,normalized growth,"locus YFR010W, strain ubp6, stronger effect = lower value",1.01
same,normalized growth,"locus YGL078C, strain dbp3, stronger effect = lower value",0.991
same,normalized growth,"locus YGL086W, strain mad1, stronger effect = lower value",1.02
same,normalized growth,"locus YGL167C, strain pmr1, stronger effect = lower value",1.01
same,normalized growth,"locus YGL173C, strain kem1, stronger effect = lower value",1
same,normalized growth,"locus YGL227W, strain vid30, stronger effect = lower value",1.01
same,normalized growth,"locus YGL240W, strain doc1, stronger effect = lower value",1.02
same,normalized growth,"locus YGL248W, strain PDE1, stronger effect = lower value",0.987
same,normalized growth,"locus YGL253W, strain hxk2, stronger effect = lower value",0.997
same,normalized growth,"locus YGR078C, strain PAC10, stronger effect = lower value",1.01
same,normalized growth,"locus YGR135W, strain pre9, stronger effect = lower value",0.994
same,normalized growth,"locus YGR229C, strain SMI1, stronger effect = lower value",1
same,normalized growth,"locus YGR252W, strain gcn5, stronger effect = lower value",0.947
same,normalized growth,"locus YHR013C, strain ard1, stronger effect = lower value",0.949
same,normalized growth,"locus YHR027C, strain rpn1, stronger effect = lower value",1
same,normalized growth,"locus YHR030C, strain SLT2, stronger effect = lower value",1
same,normalized growth,"locus YHR079C, strain IRE1 (second series), stronger effect = lower value",0.979
same,normalized growth,"locus YHR094C, strain hxt1, stronger effect = lower value",0.994
same,normalized growth,"locus YHR129C, strain ARP1, stronger effect = lower value",1
same,normalized growth,"locus YHR142W, strain chs7, stronger effect = lower value",0.988
same,normalized growth,"locus YHR200W, strain rpn10, stronger effect = lower value",0.985
same,normalized growth,"locus YIL066C, strain RNR3, stronger effect = lower value",0.977
same,normalized growth,"locus YIL073C, strain SPO22, stronger effect = lower value",0.952
same,normalized growth,"locus YIL125W, strain kgd1, stronger effect = lower value",0.996
same,normalized growth,"locus YIR030C, strain dcg1, stronger effect = lower value",0.998
same,normalized growth,"locus YJL092W, strain hpr5, stronger effect = lower value",1.01
same,normalized growth,"locus YJL095W, strain BCK1 (second series), stronger effect = lower value",1.02
same,normalized growth,"locus YJL095W, strain BCK1, stronger effect = lower value",1.03
same,normalized growth,"locus YJL115W, strain asf1, stronger effect = lower value",1.01
same,normalized growth,"locus YJL129C, strain trk1, stronger effect = lower value",0.847 (active)
same,normalized growth,"locus YJL134W, strain LCB3, stronger effect = lower value",0.989
same,normalized growth,"locus YJL154C, strain vps35, stronger effect = lower value",1.01
same,normalized growth,"locus YJL164C, strain tpk1, stronger effect = lower value",0.988
same,normalized growth,"locus YJL166W, strain qcr8, stronger effect = lower value",0.992
same,normalized growth,"locus YJL168C, strain set2, stronger effect = lower value",0.989
same,normalized growth,"locus YJL187C, strain SWE1 (second series), stronger effect = lower value",0.997
same,normalized growth,"locus YJL187C, strain SWE1, stronger effect = lower value",1.03
